Source: PubChem BioAssay (several laboratories)
Yeast superoxide: reduction of superoxide in aged yeast, primary screen, HTS; S. cerevisiae aged cells, superoxide DHE fluorescence; hits give low values; superoxide response (% of plate mean), % at 10 µM; 330,000 compounds, 0.18% hits; AID 2690, 2010;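 active means superoxide response under a set limit, about three screen SD below normal, cut at about 65% in these data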;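 further: yeast aged for seven days with compound at 30 °C before DHE staining; 100% = average MFI of all compound-treated wells on the plate with controls excluded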
HIF activator: HIF pathway transcriptional activators, primary screen, cell-based, U2OS HRE-luciferase, luminescence. U2OS HRE-luciferase reporter; normalized: DMSO 0%, desferrioxamine 100%. 300,000 compounds, 0.32% hits. AID 1910, 2009. activation, % at 7.5 µM (by protocol);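 active means mean activation of at least 10% of the iron chelator positive control signal, with at least half of replicates also reaching 10%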
AHR act: AHR activators, primary screen, cell-based, luminescence, luciferase reporter, human; Aryl hydrocarbon receptor (Homo sapiens), P35869; AHR-responsive luciferase reporter cells; activation, % at 5 µM; 320,000 compounds, 2.5% hits; AID 2796, 2010; in the data active means activation above about 47%;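 further: 0% = vehicle wells and 100% = reference agonist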
PLC-beta3 inh: human PLC-beta3 inhibitors, primary screen, biochemical, fluorescence | 1-phosphatidylinositol 4,5-bisphosphate phosphodiesterase beta-3 (Homo sapiens), Q01970 | Purified PLC-beta3, fluorogenic substrate | inhibition, % at 12.2 µM | 370,000 compounds, 0.18% hits | AID 720704, 2013;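 further: 0% = median of compound wells on plate and 100% = full blocker control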
HGIII-sPLA2 inh: human group III sPLA2 inhibitors, primary screen, biochemical, QFRET, BODIPY PC-A2 liposome substrate; QFRET BODIPY PC-A2 liposome hydrolysis, fluorescence; 370,000 compounds, 0.56% hits; inhibition, % at 12.2 µM; Group 3 secretory phospholipase A2 (Homo sapiens), Q9NZ20; AID 743126, 2013;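 active means inhibition above mean plus 3 SD of compounds lying within the high and low control bounds, cut at about 19% in these data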;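 further: 0% = median of test compound wells and 100% = no enzyme DMSO wells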
Target sequence (Q9NZ20 whole entry, looked up): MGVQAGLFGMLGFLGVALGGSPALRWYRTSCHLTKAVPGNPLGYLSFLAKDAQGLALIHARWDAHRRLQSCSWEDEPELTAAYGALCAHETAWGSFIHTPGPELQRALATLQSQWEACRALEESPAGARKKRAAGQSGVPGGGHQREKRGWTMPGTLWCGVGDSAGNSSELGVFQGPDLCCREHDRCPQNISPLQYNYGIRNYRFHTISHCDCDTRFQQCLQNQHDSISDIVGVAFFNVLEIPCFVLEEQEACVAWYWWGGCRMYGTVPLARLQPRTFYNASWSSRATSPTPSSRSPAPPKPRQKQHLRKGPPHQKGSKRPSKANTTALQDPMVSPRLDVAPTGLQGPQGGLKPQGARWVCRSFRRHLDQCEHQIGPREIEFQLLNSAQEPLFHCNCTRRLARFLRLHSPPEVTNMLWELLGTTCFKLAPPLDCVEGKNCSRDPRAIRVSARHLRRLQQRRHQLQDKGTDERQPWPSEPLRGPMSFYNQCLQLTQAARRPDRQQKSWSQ
PLC-gamma1 inh: PLC-gamma1 enzyme inhibitors, primary screen, biochemical, fluorescence, purified enzyme. 1-phosphatidylinositol 4,5-bisphosphate phosphodiesterase gamma-1 (Homo sapiens), P19174. fluorogenic substrate. inhibition, % at 12.2 µM. 370,000 compounds, 0.84% hits; in the data active means inhibition above about 9.5%
PLCg1 ctr: PLC-gamma1 enzyme inhibitors, counter-screen for PLC-beta3 inhibitor project, biochemical, fluorescence; shares compounds with PLC-gamma1 inh; 3,300 compounds, 3.1% hits; inhibition, % at 12.3 µM; purified PLC-gamma1, fluorogenic substrate; in the data active means inhibition above about 9.5%
PLCb3 confirm: PLC-beta3 inhibitor confirmation, biochemical, fluorescence, purified enzyme | shares compounds with PLC-gamma1 inh | fluorogenic substrate fluorescence | inhibition, % at 12.3 µM | 3,300 compounds, 1% hits
* marks the source's active call; other numbers are inactive results; i = inactive; / = not tested or not shown. Shown are actives, neighbours in structure and some others; about 3.9% of the full set was active somewhere. Unless noted, no stated cut-off is given here; in the data, active means inhibition above about 11%; inactive means the rest.

SMILES | Yeast superoxide | HIF activator | AHR act | PLC-beta3 inh | HGIII-sPLA2 inh | PLC-gamma1 inh | PLCg1 ctr | PLCb3 confirm
O=C(O)c1ccccc1C(=O)NCc1cccnc1 | 90 | 0 | 6 | 14* | 9 | 5 | -5 | 3
COc1ccc(C2C(C#N)C(C#N)N3CCCN23)cc1 (stereo not given) | 102 | 0 | 1 | -27 | -9 | -20 | / | /
CC(C(=O)Nc1ccc(Cl)cc1Cl)N1C(=O)NC2(CCCCCCC2)C1=O (stereo not given) | 107 | / | -1 | -7 | 2 | 6 | / | /
CN(Cc1cccnc1)C(=O)c1cc(COc2ccc3c(c2)CCCC3)on1 | 109 | 4 | 12 | -11 | -16 | 0 | / | /
CCOC(=O)CSc1nnc(Cn2c(=O)sc3ccccc32)n1-c1ccccc1C | 103 | 0 | 1 | 11* | 4 | 8 | 9.5* | -1
CCOC(=O)N1C(=O)C[C@](Sc2ccc(OC)cc2)(C(=O)N2CCCC2)[C@H]1c1ccc(OC)cc1 | / | / | / | -2 | 7 | 0 | / | /
COc1ccc([C@H]2CC(=O)C=C(c3ccc(C)c4ccccc34)C2)cc1 | 78 | / | 11 | -28 | -7 | -24 | / | /
CN(C)c1nc(SCCOC(=O)COc2ccc(Cl)cc2Cl)nc(N(C)C)n1 | 102 | 1 | 1 | 2 | -1 | 9.9* | -8 | -6
O=C(c1cnc2c(c1)COc1ccc(Cl)cc1-2)c1ccccc1O | 87 | / | -3 | 2 | 8 | 12* | -25 | -24
COC(CNC(=O)[C@H](Cc1c[nH]c2ccccc12)NC1(C(=O)NC2CCCCC2)CCCCC1)OC | / | / | / | 1 | -54 | 1 | / | /
Cc1ncc([N+](=O)[O-])n1CC(=O)N/N=C/c1ccccc1F | 105 | 0 | 1 | 11* | 12 | 6 | 3 | 4
CC(NC(=O)Cn1nc(C(=O)O)c2ccccc2c1=O)c1ccccc1 (stereo not given) | 106 | 0 | 1 | 12* | -5 | 11* | -2 | 1
Cn1cccc1CC(=O)N/N=C/c1ccc(Cl)cc1 | 102 | 0 | 4 | -6 | 0 | -1 | / | /
CC1CCN(N=Nc2nc3c([nH]2)c(=O)n(C)c(=O)n3C)CC1 | / | / | / | 8 | 0 | 9.9* | -2 | 3
COc1cccc(-c2noc(C3CCCN(S(=O)(=O)c4cccc(Cl)c4C)C3)n2)c1 (stereo not given) | 98 | 0 | 4 | 1 | -4 | 12* | -2 | 1
CCn1c2ccccc2c2cc(NC(=O)COC(=O)c3ccc(F)cc3F)ccc21 | / | / | / | 2 | 2 | -4 | / | /
CC1(Cc2c(Cl)cccc2Cl)C(=O)Nc2cc(-c3ccccc3Cl)ccc21 (stereo not given) | / | / | / | -2 | -2 | 1 | / | /
Cc1ccc(/C=C/C(=O)O)cc1S(=O)(=O)N1CCc2ccccc2C1 | 102 | 0 | -1 | 3 | -5 | 11* | 5 | 2
Cn1cc(/C=N/NC(N)=S)c2ccccc21 | 86 | 0 | 15 | 4 | 13 | 10* | 1 | 5
CNC(C)C#Cc1ccc2oc3cccc(OC)c3c(=O)c2c1 (stereo not given) | 97 | 4 | -5 | i | 0 | -411 | / | /
COc1ccc2noc3c2c1C(=O)c1ccccc1-3 | 95 | 0 | 18 | i | -444 | -425 | / | /
O=C(NCCc1csc(-c2cccnc2)n1)c1ccc(Cl)cc1 | 92 | 1 | 1 | 4 | -1 | 13* | -1 | 3
COc1ccc(NC(=O)c2c[nH]c(=O)n(-c3ccc(C)c(C)c3)c2=O)cc1OC | 89 | 0 | 13 | -1 | -10 | -2 | / | /
CSc1ccc(S(=O)(=O)Nc2ccc(F)cc2)cc1 | 106 | 1 | -3 | -1 | -21 | -2 | / | /
CCNC(=O)C(=O)N/N=C/c1cc([N+](=O)[O-])ccc1O | 128 | 0 | 2 | 2 | 0 | 2 | / | /
SMILES | Yeast superoxide | HIF activator | AHR act | PLC-beta3 inh | HGIII-sPLA2 inh | PLC-gamma1 inh | PLCg1 ctr | PLCb3 confirm
COc1ccc(OCC(=O)Nc2ccc3c(c2)OCO3)cc1 | 110 | 0 | 3 | -5 | -1 | -3 | / | /
COC(=O)c1cccc(Cn2ccc3ccc(-c4ccc5ccn(C(=O)c6ccc(C)cc6)c5c4)cc32)c1 | / | / | / | -23 | 11 | -16 | / | /
CCC(C)[C@H](NC(=O)[C@@H]1Cc2ccccc2CN1)C(=O)NCc1ccc(C)cc1 (stereo not given in full) | / | / | / | -5 | 0 | 9.8* | 0 | -1
O=C(O)c1ccc(N2C(=O)c3cccnc3C2=O)cc1 | 94 | 0 | -1 | 2 | 2 | 0 | / | /
O=C(O)c1ccc(S(=O)(=O)NCC2CCCO2)cc1 (stereo not given) | 96 | -1 | -1 | -3 | 6 | 11* | -2 | 3
Cc1nnc(-c2cccc(Br)c2)c2cn(-c3cccc(Br)c3)nc12 | 80 | 0 | 39 | -1 | -9 | -3 | / | /
COc1ccc(-n2c(N)c(Br)c(=O)[nH]c2=O)cc1 | 87 | 0 | -1 | -75 | -1 | 11* | -5 | -5
COCCCn1c(=O)c2ccccc2n2c(=S)[nH]nc12 | 107 | 0 | 4 | -11 | 13 | -1 | / | /
Cc1ccc(S(=O)(=O)N(C)CCCC(=O)N2CCN(C=O)CC2)cc1 | 96 | 0 | -4 | 11* | -1 | 10* | -1 | 6
COc1ccccc1-c1nnc(-c2ccc(N3CCOCC3)cc2)o1 | 92 | 4 | 31 | i | 0 | i | / | /
O=C(O)CCCN1C(=O)/C(=C/C=C/c2ccco2)SC1=S | 83 | -2 | -2 | -15 | -13 | 23* | 18* | -15
CCCCNC(=S)NNC(=O)c1csc(CC)c1 | 116 | 3 | 5 | 14* | 8 | -2 | -7 | 13*
CCC1S/C(=N/N=C/c2cccs2)NC1=O (stereo not given) | 109 | 0 | 10 | 2 | -3 | 15* | 3 | -2
CC1CCC2(CC1)CCC2NCc1ccc(Cl)c(Cl)c1 (stereo not given) | / | / | / | 2 | 16 | 1 | / | /
O=C(/C=C/c1ccc([N+](=O)[O-])cc1)NC1CC2CCC1C2 (stereo not given) | 85 | 1 | 3 | 10 | 0 | 14* | 7 | 5
C[C@@H]1CCN(C2CC2)S(=O)(=O)c2ccc(N3CC[C@@H](O)C3)cc2O1 | / | / | / | 1 | 4 | -2 | / | /
Cc1ccccc1C1CCC2(CC1)CCN(CC[C@@H](O)c1ccccc1)C2=O (stereo not given in full) | / | / | / | 4 | -10 | 4 | / | /
